In general, AC50 refers to the midpoint of the concentration-response curve, whichever way the signal moves.

Where “and” joins values, the source holds several entries; their conditions need not be identical. Identical values can stand only once. Results filed as inconclusive are left out. Calls of active or inactive are those of the source. The calls were made as follows, unless noted: active = hit-call score of the fitted dose curve at least 0.9, where 1 is the maximum; inactive = score below 0.9.

From PubChem BioAssay (EPA / NIEHS) come the findings set out here.

The nature of experiment [1]: ACEA_ER_80hr: ACEA Biosciences xCELLigence Real-Time Cell Analysis on Estrogen Receptor Agonism for Proliferation (AID 2282667; active = hit-call score of the fitted dose curve at least 0.9, where 1 is the maximum). To be noted: T47D proliferation, impedance (xCELLigence), 80 h. In a few lines:
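Cell-growth kinetics were measured by impedance in T47D cells treated continuously with compound (top 100 uM final, 1:4 steps, 8 points). Activity at 80 h was scored as signal gain over the DMSO baseline.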

A short description of experiment [2]: APR_HepG2_CellCycleArrest_24hr: Apredica 24-hour HepG2 Assay for Cell Cycle Arrest (AID 2282905).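 Also: cell cycle arrest scored as ratio of 2N to 4N nuclear DNA content.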 The following applies: imaging, actives raise or lower the signal. Put shortly: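 Readout: Hoechst 33342 nuclear DNA content by high-content fluorescent imaging, six images/well, 20x. Human HepG2 liver cells, 24 hr compound exposure, 0.39–200 uM, final DMSO 0.5% v/v. Gain or loss fitted relative to DMSO baseline.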

Experiment [3] is described as follows: APR_HepG2_NuclearSize_24hr: Apredica 24-hour HepG2 Assay for Nuclear Size (AID 2282907). The following applies: high-content imaging, actives raise or lower the signal. In a few lines: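 Read-out: nuclear diameter from Hoechst 33342 (2 ug/mL) imaging of fixed HepG2 cells, 20x, six fields/well. Compounds ran at 0.39–200 uM for 24 hr, 0.5% DMSO final. Gain or loss was fitted bidirectionally relative to the DMSO baseline.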

Experiment [4] is described as follows: APR_HepG2_CellLoss_24hr: Apredica 24-hour HepG2 Assay for Cell Loss (AID 2282908).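 As to AC50: fit in both directions so a hit may be cell loss or gain.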 The following applies: high-content imaging. In a few lines:
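Read-out: Hoechst 33342-stained nuclei counted by automated fluorescence imaging after formaldehyde fixation and Triton permeabilization. Ten concentrations, 0.39 to 200 uM, duplicate wells, 0.5% DMSO final. Gain or loss of signal fitted relative to DMSO baseline.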

A short description of experiment [5]: APR_HepG2_MicrotubuleCSK_24hr: Apredica 24-hour HepG2 Assay for Microtubule CSK Stabilty (AID 2282909). The following applies: HepG2 microtubule cytoskeleton imaging, actives raise or lower the signal. Put shortly: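 Read-out: alpha-tubulin immunofluorescence intensity by automated high-content imaging of fixed HepG2 cells after 24 h compound treatment. Ten concentrations, 0.39 to 200 uM, in duplicate; DMSO 0.5% v/v. Taxol positive control; DMSO-normalized bidirectional curve fitting.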

Experiment [6] can be described thus: APR_HepG2_MitoticArrest_24hr: Apredica 24-hour HepG2 Assay for Mitotic Arrest (AID 2282910). The following applies: high-content imaging, actives raise or lower the signal. In a few lines:
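High-content imaging of fixed HepG2 cells labeled with Hoechst 33342 and anti-phospho-histone H3, after 24 h treatment. Ten concentrations 0.39 to 200 uM in duplicate, final DMSO 0.5%; changes fitted both directions relative to DMSO.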

A short description of experiment [7]: APR_HepG2_MitoMembPot_24hr: Apredica 24-hour HepG2 Assay for Mitochondrial Membrane Potential (AID 2282911). To be noted: imaging, actives raise or lower the signal. In a few lines: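 Human hepatoma HepG2 cultures received ten compound concentrations up to 200 uM for 24 hr. Membrane-potential dye signal, captured by automated fluorescence microscopy, was scored for gain or loss against DMSO controls.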

Experiment [8] in a line: APR_HepG2_MitoMass_24hr: Apredica 24-hour HepG2 Assay for Mitochondrial Mass (AID 2282912). The following applies: high-content imaging, actives raise or lower the signal. In a few lines: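 HepG2, 24 hr dosing, 10 concentrations 0.39–200 uM in duplicate, DMSO 0.5% final. MitoTracker Red CMXRos 250 nM, 30 min pre-fix; 3.7% formaldehyde fix. Imaging-based fluorescence intensity; gain/loss fit vs DMSO baseline.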

Experiment [9] can be described thus: APR_HepG2_p53Act_24hr: Apredica 24-hour HepG2 Assay for p53 Activation (AID 2282913).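 Also: p53 protein immunofluorescence averaged per cell in HepG2 with Hoechst nuclei.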 The following applies: high-content imaging, actives raise or lower the signal. In a few lines: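 Automated fluorescence imaging quantifies p53 immunostaining in HepG2 cells after a 24 hr exposure (0.39–200 uM, duplicate, 0.5% DMSO). Nuclei are located by Hoechst 33342 staining.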

A short description of experiment [10]: APR_HepG2_CellCycleArrest_72hr: Apredica 72-hour HepG2 Assay for Cell Cycle Arrest (AID 2282914). To be noted: high-content imaging, actives raise or lower the signal. In a few lines: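 Cell cycle arrest in HepG2 was scored from nuclear DNA content after 72 hr compound treatment (0.39–200 uM). Activity, either gain or loss, was fitted against the DMSO baseline.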

Experiment [11] can be described thus: APR_HepG2_CellLoss_72hr: Apredica 72-hour HepG2 Assay for Cell Loss (AID 2282915). To be noted: high-content imaging. Put shortly: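 Cell number comes from Hoechst 33342-labelled nuclei, imaged at 20x after 3.7% formaldehyde fixation. Dosing was 0.39–200 uM, ten concentrations in duplicate, 0.5% DMSO final, for 72 h. Bidirectional fit relative to DMSO baseline.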

A short description of experiment [12]: APR_HepG2_P-H2AX_72hr: Apredica 72-hour HepG2 Assay for H2AX Phosphorylation (AID 2282916).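 Also: phospho-histone H2A.x immunostain intensity per cell marking DNA damage.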 To be noted: imaging, actives raise or lower the signal. Put shortly:
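Readout: phospho-H2A.x immunofluorescence (FITC secondary) plus Hoechst nuclear stain, high-content imaging at 20x, six fields/well. HepG2, 72 hr compound exposure, 0.39–200 uM, final DMSO 0.5% v/v. Gain or loss fitted relative to DMSO baseline.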

Experiment [13] can be described thus: APR_HepG2_MitoMembPot_72hr: Apredica 72-hour HepG2 Assay for Mitochondrial Membrane Potential (AID 2282917). The following applies: imaging, actives raise or lower the signal. In a few lines:
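Membrane potential read by MitoTracker Red CMXRos (250 nM, 30 min, pre-fixation) fluorescence imaging of HepG2 after 72 hr exposure. Ten concentrations, 0.39–200 uM, duplicate wells, 0.5% DMSO; fitted in both directions against DMSO baseline.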

Experiment [14] in a line: APR_HepG2_MitoticArrest_72hr: Apredica 72-hour HepG2 Assay for Mitotic Arrest (AID 2282918). To be noted: high-content imaging, actives raise or lower the signal. Put shortly: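 Mitotic arrest in HepG2 is scored from phospho-histone H3 staining after 72 hr dosing across 0.39–200 uM, with DMSO at 0.5% v/v. Nuclei are identified by Hoechst 33342 and fluorescence intensity is quantified per cell.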

Experiment [15] is described as follows: APR_HepG2_MicrotubuleCSK_72hr: Apredica 72-hour HepG2 Assay for Microtubule CSK Stabilty (AID 2282919). To be noted: HepG2 microtubule cytoskeleton, high-content imaging, actives raise or lower the signal. In a few lines: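 High-content imaging of alpha-tubulin staining in fixed HepG2 cells after 72 hr treatment with ten concentrations from 0.39 to 200 uM (0.5% DMSO). Fitting was bidirectional against DMSO; taxol served as positive control.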

Experiment [16] can be described thus: APR_HepG2_P-H2AX_24hr: Apredica 24-hour HepG2 Assay for H2AX Phosphorylation (AID 2282920). The following applies: high-content imaging, actives raise or lower the signal. In a few lines: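 Signal comes from a FITC-labeled secondary detecting phospho-histone H2A.x in fixed HepG2 cells, quantified by automated imaging at 20x. Dosing ran 24 hr across 0.39–200 uM with 0.5% v/v DMSO.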

The nature of experiment [17]: APR_HepG2_StressKinase_72hr: Apredica 72-hour HepG2 Assay for Stress Kinase (AID 2282921). To be noted: HepG2 stress kinase (phospho-c-Jun) imaging, actives raise or lower the signal. In a few lines:
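Phospho-c-Jun immunofluorescence measured by high-content imaging at 20x, six fields per well; bidirectional curve fitting against DMSO as baseline. Dosing: 0.39–200 uM, 72 h, 0.5% DMSO final.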

Experiment [18] in a line: APR_HepG2_StressKinase_24hr: Apredica 24-hour HepG2 Assay for Stress Kinase (AID 2282922). The following applies: HepG2 stress kinase (phospho-c-Jun) imaging, actives raise or lower the signal. In a few lines:
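High-content imaging of phospho-c-Jun immunofluorescence in fixed, permeabilized HepG2 cells after 24 h dosing. Ten concentrations, 0.39 to 200 uM, run in duplicate at 0.5% v/v DMSO; gain or loss of signal versus DMSO.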

Experiment [19] can be described thus: APR_HepG2_p53Act_72hr: Apredica 72-hour HepG2 Assay for p53 Activation (AID 2282923).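 Also: average cellular p53 protein immunofluorescence intensity in HepG2 cells.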 To be noted: high-content imaging, actives raise or lower the signal. Put shortly:
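Readout: p53 immunofluorescence quantified by automated high-content imaging at 20x, six fields per well, nuclei located via Hoechst. Dosing ran 72 hr over ten concentrations from 0.39 to 200 uM; bidirectional curve fitting against DMSO baseline.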

Experiment [20] can be described thus: APR_HepG2_MitoMass_72hr: Apredica 72-hour HepG2 Assay for Mitochondrial Mass (AID 2282924).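 Also: MitoTracker Red CMXRos stain intensity per cell imaged as mitochondrial mass.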 The following applies: high-content imaging, actives raise or lower the signal. In a few lines:
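Readout is imaged MitoTracker Red (250 nM, 30 min, pre-fixation) signal, fitted bidirectionally against DMSO baseline. Human HepG2 liver cells received compound 0.39–200 uM in duplicate for 72 hr, final DMSO 0.5%.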

Turning to `O=C(/C=C/c1ccc(O)cc1)CC(=O)/C=C/c1ccc(O)cc1`, the molecule was called inactive in experiment [1], in experiment [2], in experiment [4], in experiment [5], in experiment [7] and in experiment [9]. Moreover, the result in experiment [10], in experiment [11], in experiment [13], in experiment [14], in [15] and in experiment [16] was inactive. The call in experiment [19] was inactive. In addition, the concentration at half-maximal activity (AC50) in [3] was 68.6 µM (active); in experiment [6], 24.6 µM (active); in experiment [8], 61 µM (active); in [12], 32.1 µM (active); in experiment [17] it was 27.1 µM (active); in experiment [18], 100 µM (active). In [20], the AC50 was 46.3 µM (active).
For the molecule `O=c1c(-c2ccc(O)cc2)coc2cc(O)ccc12`, the AC50 in [1] is 330 nM (active) and 318 nM (active) and 427 nM (active). In addition, the result in experiment [2], in experiment [3], in experiment [4], in [5], in experiment [6] and in [7] was inactive. The molecule was classed as inactive in [8], in [9], in experiment [10], in experiment [11], in experiment [12] and in experiment [13]. Further, the result in experiment [14], in experiment [15], in experiment [16], in experiment [17], in experiment [18] and in [19] was inactive. The call in experiment [20] was inactive.
`CC(C)(C)c1ccc(O)c(C(C)(C)C)c1`: the result in [1], in experiment [2], in [3], in [5], in experiment [6] and in [8] was inactive. Further, the molecule was classed as inactive in experiment [9], in experiment [10], in [13], in experiment [14], in experiment [15] and in [20]. Moreover, the AC50 in [4] is 38.5 µM (active); in [7] it was 8.96 µM (active); in experiment [11] it was 66 µM (active); in experiment [12], 36.5 µM (active); in experiment [16], 42.8 µM (active); in experiment [17], 56.6 µM (active). Also, the figures for the half-maximal activity concentration (AC50) in experiment [18] and in experiment [19] were 48.3 µM (active) and 20.3 µM (active), respectively.
Consider `O=C(O)c1ccccc1C(c1ccc(O)cc1)c1ccc(O)cc1`, for which the outcome in [1], in experiment [2], in [3], in [4], in experiment [5] and in experiment [6] was inactive. Also, the molecule was classed as inactive in [7], in experiment [8], in [12], in experiment [13], in experiment [14] and in experiment [15]. In addition, the molecule was classed as inactive in experiment [16], in experiment [17], in experiment [18] and in experiment [20]. Moreover, the AC50 in experiment [10] is 100 µM (active); in experiment [11], 80.2 µM (active).
For the molecule `CC[C@H](c1ccc(O)cc1)[C@@H](CC)c1ccc(O)cc1`, the AC50 in experiment [1] was 6.89 nM (active) and 5.23 nM (active) and 2.6 nM (active); in experiment [7], 0.0485 µM (active). Further, the molecule was called inactive in experiment [2], in experiment [3], in [4], in [5], in experiment [6] and in experiment [8]. Moreover, the molecule was called inactive in experiment [9], in experiment [10], in experiment [11], in [12], in experiment [13] and in experiment [14]. In addition, the result in experiment [15], in experiment [16], in experiment [17], in experiment [18], in experiment [19] and in experiment [20] was inactive.
For `COc1ccc([N+](=O)[O-])cc1N`, the molecule was classed as inactive in [1], in experiment [2], in experiment [3], in [4], in [5] and in [6]. The call in [7], in [8], in experiment [9], in [10], in experiment [11] and in experiment [12] was inactive. Besides, the call in experiment [13], in [14], in [15], in experiment [16], in experiment [17] and in [18] was inactive. Further, the molecule was called inactive in experiment [19] and in experiment [20].
